In PMC6919601, “Identification of Plasmodium dipeptidyl aminopeptidase allosteric inhibitors by high throughput screening” (PLoS ONE, 2019):
In all, about 110,000 compounds went through this assay and about 230 (0.21%) showed an effect of 50% or more. The entries come from a sample that favours strong results as a whole.
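Note: 30 min substrate incubation versus DMSO and 10 µM JCP410 controls.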

What follows are molecules tested against DPAP1 (Plasmodium falciparum, UniProt Q8IIJ9) (assay: primary screen, percent inhibition; read by cleavage of a fluorogenic dipeptide substrate; higher = more effect of the substance).
DPAP1, sequence (Q8IIJ9 whole entry, looked up): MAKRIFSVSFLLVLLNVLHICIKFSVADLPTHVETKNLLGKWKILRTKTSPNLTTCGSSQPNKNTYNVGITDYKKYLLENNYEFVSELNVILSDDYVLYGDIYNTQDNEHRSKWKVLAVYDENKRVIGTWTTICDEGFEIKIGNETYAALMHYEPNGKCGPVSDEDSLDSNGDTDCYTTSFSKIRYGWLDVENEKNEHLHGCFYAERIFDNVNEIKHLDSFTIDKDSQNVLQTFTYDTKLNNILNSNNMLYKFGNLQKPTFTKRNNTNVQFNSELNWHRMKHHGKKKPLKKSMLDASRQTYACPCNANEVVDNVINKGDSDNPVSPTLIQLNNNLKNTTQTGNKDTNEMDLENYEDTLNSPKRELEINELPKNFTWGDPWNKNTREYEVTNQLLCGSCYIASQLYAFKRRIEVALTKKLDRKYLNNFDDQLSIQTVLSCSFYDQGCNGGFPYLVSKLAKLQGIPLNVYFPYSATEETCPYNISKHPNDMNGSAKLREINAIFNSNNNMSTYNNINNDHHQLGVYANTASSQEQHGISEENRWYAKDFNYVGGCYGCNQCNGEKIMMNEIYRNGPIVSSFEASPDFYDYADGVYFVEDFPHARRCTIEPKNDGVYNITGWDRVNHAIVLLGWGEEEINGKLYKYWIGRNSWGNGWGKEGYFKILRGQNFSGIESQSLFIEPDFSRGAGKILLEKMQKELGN
Set-up: species or system P. falciparum D10 trophozoite lysates; single well
CCOc1ccc(/C=C(\NC(=O)c2ccc(C)cc2)C(=O)Nc2cccc(O)c2)cc1 was tested, and the “% Inhibition @ 10 uM” value was 4.67%.
CC1=CC2=NC(=O)/C(=C\c3ccc(-c4ccccc4Cl)o3)C(=N)N2O1 was tested, and the “% Inhibition @ 10 uM” value was -1.65%.
In the case of CC1CCN(S(=O)(=O)c2ccc(NC(=O)c3ccc(-c4ccccc4)cc3)cc2)CC1, the “% Inhibition @ 10 uM” value is reported as 2.13%.
With CN(C)c1ccc(/C=C(\C#N)c2nc(-c3ccc(-c4ccccc4)cc3)cs2)cc1 the “% Inhibition @ 10 uM” value was 5.77%.
Cc1nc2ccc(Cl)cc2c2c(N)c3ccccc3n12 was tested, and the “% Inhibition @ 10 uM” value was 66%.
CCOC(=O)C1=NNC2C(=O)N(c3ccc(F)cc3)C(=O)C12 (stereo not drawn) was tested, and the “% Inhibition @ 10 uM” value was -5.48%.
For O=C1NC(=O)/C(=C\c2ccc(-c3ccc(Cl)c(C(=O)O)c3)o2)S1, the “% Inhibition @ 10 uM” value was 8.24%.
For Cc1sc2s[n+](CCCS(=O)(=O)O)c(C)c2c1C, the “% Inhibition @ 10 uM” value was -1.33%.
For Cc1cccc(C(=O)Nc2ccc(S(=O)(=O)N3CCCCC3)cc2)c1, the “% Inhibition @ 10 uM” value was -1.28%.
With Cc1ccc(C)c(-c2csc(Nc3ccc(C)c(Cl)c3)n2)c1 the “% Inhibition @ 10 uM” value was 0.912%.
Cc1ccnc(NC(=O)c2ccc(-c3ccccc3)s2)c1 was tested, and the “% Inhibition @ 10 uM” value was 4.4%.
In the case of Cc1cc(-c2ccco2)c(C#N)c(N)n1, the “% Inhibition @ 10 uM” value is reported as 1.38%.
With COc1cccc(C(=O)N2CCN(C(=O)CCC3CCCC3)CC2)c1 the “% Inhibition @ 10 uM” value was 0.587%.
With CC(C)(C)n1ncc2c(=O)n(Cc3c(F)cccc3Cl)cnc21 the “% Inhibition @ 10 uM” value was -1.75%.
For COc1ccccc1-c1c(C)c(CC(C)C)nc(N)c1C#N, the “% Inhibition @ 10 uM” value was 0.5%.
In the case of Cc1ccccc1-n1cc(-c2ccc3c(c2)OCO3)nc1S, the “% Inhibition @ 10 uM” value is reported as 83.7%.
In the case of Cc1c(C(=O)Nc2nc3c(s2)CCCC3)oc2ccccc12, the “% Inhibition @ 10 uM” value is reported as -2.85%.
With CC(C)c1ccc(S(=O)(=O)Nc2ccc3oc(=O)sc3c2)cc1 the “% Inhibition @ 10 uM” value was 1.13%.
In the case of Cc1cc(-c2ccco2)c(C#N)c(S)n1, the “% Inhibition @ 10 uM” value is reported as 51.7%.
With COc1ccc(Br)cc1C1CC(=O)N2CN(C3CCCCC3)CSC2=C1C#N (stereo not drawn) the “% Inhibition @ 10 uM” value was 60.2%.
With COc1ccccc1/C=C/c1nn2c(C)nnc2s1 the “% Inhibition @ 10 uM” value was 2.29%.
CN1C(=O)c2ccccc2C(C(=O)NCCN2CCc3ccccc3C2)C1c1cn(C)c2ccccc12 (stereo not drawn) was tested, and the “% Inhibition @ 10 uM” value was -7.27%.
O=C1N=C(N2CCN(Cc3ccccc3)CC2)S/C1=C\c1ccccc1 was tested, and the “% Inhibition @ 10 uM” value was -2.82%.
C1=C(c2ccc3c(c2)c2c4n3CCN(Cc3ccccc3)C4CCC2)C2CCN1CC2 (stereo not drawn) was tested, and the “% Inhibition @ 10 uM” value was 70.5%.
With CCc1[nH]c2ccccc2c1C(C)c1cccnc1 (stereo not drawn) the “% Inhibition @ 10 uM” value was -4.49%.
With CCCCCOc1ccc(C2NC(C(=O)O)CS2)cc1 (stereo not drawn) the “% Inhibition @ 10 uM” value was -2.54%.
For O=C(NC1CCCCC1)C1CCCN(S(=O)(=O)N2CCCCC2)C1 (stereo not drawn), the “% Inhibition @ 10 uM” value was -4.99%.
In the case of Cc1cccc(Oc2nc3ccccn3c(=O)c2/C=C(\C#N)c2nc3ccccc3[nH]2)c1, the “% Inhibition @ 10 uM” value is reported as 6.78%.
C1CCN(CCCNC2C3CC4CC(C3)CC2C4)C1 (stereo not drawn) was tested, and the “% Inhibition @ 10 uM” value was -0.192%.
For Cc1cccc(CCNC(=O)c2noc3c2COc2ccccc2-3)c1, the “% Inhibition @ 10 uM” value was 75.2%.
COc1cc(C2C(C#N)=C(N)SC(N)=C2C#N)ccc1O was tested, and the “% Inhibition @ 10 uM” value was 28.3%.
CCc1c(C)sc(NC(=O)COc2ccc(F)cc2)c1C#N was tested, and the “% Inhibition @ 10 uM” value was 0.777%.
For O=C(O)CSC12CC3CC(CC(C3)C1)C2, the “% Inhibition @ 10 uM” value was -0.415%.
For Cn1c2ccccc2c2cnn(CC(=O)N3CCN(c4ncccn4)CC3)c(=O)c21, the “% Inhibition @ 10 uM” value was 53.7%.
In the case of COc1ccc(C(=O)CCN(C)CC(=O)O)cc1, the “% Inhibition @ 10 uM” value is reported as 55.8%.
For Cc1ccc(C(=O)NCc2nnc(SCC(=O)Nc3nccs3)n2-c2ccccc2)cc1C, the “% Inhibition @ 10 uM” value was -4.97%.
For Cc1nc2c(c(C)c1CCC(=O)N1CCC(N3CCCCC3)CC1)c(=O)n(C)c(=O)n2C, the “% Inhibition @ 10 uM” value was -6.91%.
CCc1c(C#N)c(SCC(=O)OC)nc2c1CCC2 was tested, and the “% Inhibition @ 10 uM” value was 4.16%.
For CC(C)Cc1c(C#N)c(N)nc2sc(C#N)c(N)c12, the “% Inhibition @ 10 uM” value was 5.2%.
With CCC(C(=O)NCc1ccc(OC(C)C)cc1)n1nc(C)c2sc3ccccc3c2c1=O (stereo not drawn) the “% Inhibition @ 10 uM” value was 2.8%.
With c1ccc(C(CCNC2CN3CCC2CC3)c2ccccc2)cc1 (stereo not drawn) the “% Inhibition @ 10 uM” value was -0.0908%.
CC(C)C1Nc2c(C(=O)O)cccc2C2C=CCC21 (stereo not drawn) was tested, and the “% Inhibition @ 10 uM” value was -1.2%.
In the case of COc1cc(C2CC(=O)N3CN(C4CCCCC4)CSC3=C2C#N)ccc1O (stereo not drawn), the “% Inhibition @ 10 uM” value is reported as -1.28%.
N#CC1=C2SCN(Cc3ccccc3)CN2C(=O)CC1c1cccc2ccccc12 (stereo not drawn) was tested, and the “% Inhibition @ 10 uM” value was 51.5%.
With COc1ccc(-n2c(=S)[nH]c3sc4c(c3c2=O)CCCCC4)cc1 the “% Inhibition @ 10 uM” value was 12.4%.
COc1cc(C2=N/C(=C\c3ccc(C(C)(C)C)cc3)C(=O)O2)cc(OC)c1OC was tested, and the “% Inhibition @ 10 uM” value was 84.3%.
COc1cc(C2C(C#N)=C(N)OC3=C2C(=O)CCC3)ccc1OCC(=O)Nc1ccc(C)cc1C (stereo not drawn) was tested, and the “% Inhibition @ 10 uM” value was 0.851%.
In the case of CCOc1cc(-c2c(C)c(C)nc(N)c2C#N)ccc1O, the “% Inhibition @ 10 uM” value is reported as -1.79%.
Cc1ccc(S(=O)(=O)N(CC(=O)NC2CC3CCC2C3)c2ccc(Cl)cc2)cc1 (stereo not drawn) was tested, and the “% Inhibition @ 10 uM” value was -0.695%.
In the case of COc1ccc(NC(=O)C2=C(C)NC(=O)NC2c2ccc(Br)cc2)cc1 (stereo not drawn), the “% Inhibition @ 10 uM” value is reported as 57.9%.
COc1cc(C(=O)NCc2cn3cccc(C)c3n2)cc(OC)c1OC was tested, and the “% Inhibition @ 10 uM” value was 3.3%.
For CCS(=O)(=O)c1nc(S(=O)(=O)c2ccc(C)cc2)c(NCCc2ccccc2)s1, the “% Inhibition @ 10 uM” value was -5.89%.
In the case of CC(=O)c1c(S)nc(-c2ccccc2)nc1N1CCN(Cc2ccccc2)CC1, the “% Inhibition @ 10 uM” value is reported as 29.2%.
In the case of O=C(NCCc1ccccc1)c1noc2c1CCc1ccccc1-2, the “% Inhibition @ 10 uM” value is reported as -7.85%.
With O=C(CCC1CCCCC1)NC1(C(F)(F)F)NC(=O)N(Cc2ccccc2)C1=O (stereo not drawn) the “% Inhibition @ 10 uM” value was -3.33%.
With Oc1nc(SCc2ccccc2)nc(O)c1Cc1ccccc1 the “% Inhibition @ 10 uM” value was -2.12%.
With Cc1ccc2oc(=O)c3cc(C(=O)N4CCC(C)CC4)sc3c2c1 the “% Inhibition @ 10 uM” value was 0.809%.
CSC1=C(C#N)C2(CCCC2)C(C#N)C(=O)N1 (stereo not drawn) was tested, and the “% Inhibition @ 10 uM” value was -0.239%.
In the case of N#Cc1c(C(F)(F)F)cc(-c2cccs2)nc1SCC(=O)N1CCOCC1, the “% Inhibition @ 10 uM” value is reported as 72.6%.
With N#CC1=C2SCN(Cc3ccco3)CN2C(=O)CC1c1cccs1 (stereo not drawn) the “% Inhibition @ 10 uM” value was 47.7%.
For CCCc1nc2ccccc2n1Cc1ccccc1OC, the “% Inhibition @ 10 uM” value was 0.913%.
For O=C(C1CCCC1)N1CCN(C(c2ccccc2)c2ccccc2)CC1, the “% Inhibition @ 10 uM” value was 0.795%.
In the case of Cc1ccc2nc3c(O)n(C)cnc-3c2c1, the “% Inhibition @ 10 uM” value is reported as 5.06%.
For CC(C)Cc1c(C#N)c(SCC(N)=O)nc2c1CCCC2, the “% Inhibition @ 10 uM” value was 9.71%.
CCOC(=O)N1CCN(c2ccc(/C=C(\C#N)c3nc4ccccc4s3)o2)CC1 was tested, and the “% Inhibition @ 10 uM” value was 4.67%.
In the case of COc1ccc(N2CCN(C(=O)CN(C)S(=O)(=O)c3ccc(C)cc3)CC2)cc1, the “% Inhibition @ 10 uM” value is reported as -5.35%.
Cc1nsc2ccc3sccc3c12 was tested, and the “% Inhibition @ 10 uM” value was 1.72%.
O=C(Nc1ccccc1)c1nc2ccccc2s1 was tested, and the “% Inhibition @ 10 uM” value was 5.39%.
In the case of COc1ccc(-c2noc(CCC(=O)NCc3ccc(F)cc3Cl)n2)cc1, the “% Inhibition @ 10 uM” value is reported as 60.3%.
